Here are results for 40 molecules from PubChem BioAssay.

A number with no mark means an inactive call. The list shows a part of the results. Activity calls are given as the source filed them. Cut-off read from the data, not from the text of the source, unless noted: active = inhibition above about 25%; inactive = the rest.

Test system in the first assay: not listed separately
The experiment in a line: repression of VP16-driven luciferase reporter – cell-based, luminescence, high throughput, counter-screen for SRC1 inhibitor project (AID 588824). Conditions: cell-based VP16 transactivation luciferase luminescence; at 3.6 µM; stronger effect = higher value. Background: In a reporter assay the amount or activity of a reporter protein is the signal.
For `Cc1ccc(/C=C/c2ccc(N(C)C)cc2)[n+](C)c1`, the inhibition was 50.1% (active).
In the case of `CCCCCCCC[n+]1cccc2c3ccccc3ccc21`, the inhibition was 83.7% (active).
Still for that read-out and setting: for `N=c1c2c(-c3ccccc3)c(-c3ccccc3)n(Cc3ccccc3)c2ncn1CCO` the value was 57.8% (active); for `COc1ccc(Nc2ncnc3ccc(Br)cc23)c(OC)c1`, 8.18%; for `O=C(N/N=C/c1sc(N2CCOCC2)nc1-c1ccccc1)c1cccc(S(=O)(=O)N2CCOCC2)c1`, 61.9% (active).
Consider `OCC1OC(n2cnc3c(NCc4ccccc4O)ncnc32)C(O)C1O` (configuration not stated), for which the inhibition is 80% (active).
Same read-out and setting: to `CCOc1cc(/C=C(/C#N)c2ccc(Cl)cc2)cc(Cl)c1OCC(=O)O` belongs 36.9% (active); to `O=C(NCc1ccco1)c1ccc2c(c1)N(Cc1ccccc1)CCS2`, 1.86%.
In the case of `CCn1c(C)cc(C(=O)COC(=O)c2ccccc2[N+](=O)[O-])c1C`, the inhibition is 86.1% (active).
As to `O=C(N/N=C/c1cc(Cl)ccc1O)C(=O)Nc1ccccc1OC(F)(F)C(F)F`, the inhibition is 44.3% (active).
Take `CCC(C)(C)c1ccc(OCCCC[n+]2cccc(C)c2C)c(C(C)(C)CC)c1`: the inhibition is 71% (active).
Same read-out and setting: to `CC(C)(C)c1ccc(Oc2ccc(N)cc2)cc1` belongs 57.7% (active).
Consider `COc1ccccc1C(=O)Nc1nc2ccccc2s1`, for which the inhibition was 71% (active).
The same measure, in the same setting: for `COc1cccc(/C=N/NC(=O)c2c(C)nc3ccc(Cl)cn23)c1O` the value was 73.9% (active); for `C=CCn1c(C)cc(C2=NNC(=NCC)SC2)c1C`, 81% (active); for `COc1cccc(Cn2c(NCc3cccnc3)nc3c2c(=O)n(C)c(=O)n3C)c1`, 38% (active).
Turning to `NC(=S)NN=Cc1nccc2c(C(F)(F)F)cccc12`, the inhibition was 56.4% (active).
Same read-out and setting: for `Cc1ccsc1C(=O)OCC(=O)c1cc(C)n(CC2CCCO2)c1C` (configuration not stated) the value was 44.4% (active); for `CC(C)CC(=NNC(=O)c1ccncc1)c1cc(Cl)ccc1O`, 78.7% (active).
Take `CN(C)c1ccc(/C=C/c2ccc3c4ccccc4ccc3[n+]2-c2ccccc2)cc1`: the inhibition is 79.4% (active).
Regarding `Cc1ccc(C)c(S(=O)(=O)N2CCN(c3ncnc4sccc34)CC2)c1`, the inhibition is 56.5% (active).
With `CC(C)c1ccc(/C=N/Nc2ccc(C(=O)O)cc2)cc1`, the inhibition is -51.3%.
On to `Cc1oc2c(F)c(F)c(F)c(F)c2c1S(=O)(=O)Nc1cccc(C(F)(F)F)c1`, for which the inhibition was 4.85%.
The same measure, in the same setting: to `Cc1cccn2c(=O)c3cc(C(=O)NCCN4CCOCC4)c(=N)n(Cc4ccc(F)cc4)c3nc12` belongs 28.3% (active).
As for `COc1ccc(-c2cn[nH]c2-c2ccc(OCc3ccc([N+](=O)[O-])cc3)cc2O)cc1`, the inhibition was 27.4% (active).
As to `O=C(Nc1ccon1)c1nc[nH]c1C(=O)NCc1ccccc1`, the inhibition was 53.3% (active).
With `CC(=NNC(=S)Nc1cccc(C)c1)c1ccccn1`, the inhibition was 66.7% (active).
`Cc1[nH]c(=O)c(C(=O)/C=C/c2ccccc2)c2c1CCCC2`: the inhibition was 57.9% (active).
`COC(=O)C12OCC34C(CC5C(C)=C(O)C(=O)CC5(C)C3C(O)C1O)OC(=O)C(OC(=O)C=C(C)C)C24` (configuration not stated): the inhibition is 96.3% (active).
As to `CCCCCCn1c2c(c(=N)c3c1CCC3)CCC2`, the inhibition is 76.4% (active).
Still for that read-out and setting: for `COc1ccc(CCNc2ncnc3c2oc2ccccc23)cc1OC` the value was 32.5% (active); for `CN(C)c1ccc(CNC(=O)CCNS(=O)(=O)c2cc(Br)cnc2N)cc1`, 20.7%.
As for `O=C(c1ccccc1)c1c2c(cc3sc4ccccc4[n+]13)-c1cccc3cccc-2c13`, the inhibition is 64.6% (active).
On the same count and under the same terms, for `CC(=O)N1CCCc2cc(S(=O)(=O)N3CCCC(C(=O)N4CCN(c5cccc(Cl)c5)CC4)C3)ccc21` (configuration not stated) the value was 35.6% (active); for `OCCCNc1nccc(-c2cc(Nc3cccc(Cl)c3)ncn2)n1`, 95.1% (active).
`O=c1c2ccccc2sc2ccc(C#CC3(O)CCCCC3)cc12`: the inhibition was 75% (active).
On to `COc1ccc(-c2oc3ccc(N4CCOCC4)cc3c2C#CCO)cc1`, for which the inhibition is 18.5%.
Take `O=C(Nc1ccc2c(c1)OCCO2)C1CCCC1`: the inhibition is -33.3%.
Take `CC[C@H]1CN2CCc3cc(OC)c(OC)cc3[C@@H]2C[C@@H]1C[C@H]1NCCc2cc(OC)c(OC)cc21`: the inhibition is 96.4% (active).
Still for that read-out and setting: to `CC(=O)NC(c1ccc(Cl)cc1)c1ccc2cccnc2c1O` (configuration not stated) belongs 78.4% (active).

A further assay deals with Photoreceptor-specific nuclear receptor (Homo sapiens) (UniProt Q9Y5X4). The experiment in a line: retest of NR2E3-NCOR disrupting agonists – cell-based, luminescence, CHO-S two-hybrid, confirmation (AID 624378;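 active = average inhibition above a cutoff equal to the mean inhibition of all tested compounds plus one SD, cut at about 70% in these data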;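 note: 0% = DMSO in NR2E3 cells and 100% = DMSO in cells lacking NR2E3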). To be noted: CHO-S mammalian two-hybrid NR2E3-NCOR, luciferase luminescence; at 3.98 µM; stronger effect = higher value.
Chain of Photoreceptor-specific nuclear receptor (Homo sapiens) (Q9Y5X4 whole entry, looked up): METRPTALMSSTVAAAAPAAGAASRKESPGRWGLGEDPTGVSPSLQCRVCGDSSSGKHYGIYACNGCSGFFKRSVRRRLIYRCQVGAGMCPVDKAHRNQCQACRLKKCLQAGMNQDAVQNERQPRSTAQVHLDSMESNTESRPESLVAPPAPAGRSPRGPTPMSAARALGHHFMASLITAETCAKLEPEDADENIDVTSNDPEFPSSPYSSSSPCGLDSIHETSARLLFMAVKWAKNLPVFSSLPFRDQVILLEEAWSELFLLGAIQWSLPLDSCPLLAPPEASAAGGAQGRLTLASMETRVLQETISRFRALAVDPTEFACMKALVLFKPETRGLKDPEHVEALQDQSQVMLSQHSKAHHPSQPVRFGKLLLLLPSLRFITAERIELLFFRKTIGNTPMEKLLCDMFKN
For the molecule `COc1ccc(Nc2ncnc3ccc(Br)cc23)c(OC)c1`, the inhibition was 85.3% (active).
As for `CCOc1cc(/C=C(/C#N)c2ccc(Cl)cc2)cc(Cl)c1OCC(=O)O`, the inhibition is 62.7%.
Take `CC(C)(C)c1ccc(Oc2ccc(N)cc2)cc1`: the inhibition was 36.9%.
For the molecule `C=CCn1c(C)cc(C2=NNC(=NCC)SC2)c1C`, the inhibition was 77.4% (active).
As to `Cc1ccsc1C(=O)OCC(=O)c1cc(C)n(CC2CCCO2)c1C` (configuration not stated), the inhibition was 70.8% (active).
For the molecule `Cc1ccc(C)c(S(=O)(=O)N2CCN(c3ncnc4sccc34)CC2)c1`, the inhibition was 93.9% (active).
`Cc1oc2c(F)c(F)c(F)c(F)c2c1S(=O)(=O)Nc1cccc(C(F)(F)F)c1`: the inhibition is 100% (active).
Turning to `Cc1[nH]c(=O)c(C(=O)/C=C/c2ccccc2)c2c1CCCC2`, the inhibition was 24.6%.
On to `CC(=O)N1CCCc2cc(S(=O)(=O)N3CCCC(C(=O)N4CCN(c5cccc(Cl)c5)CC4)C3)ccc21` (configuration not stated), for which the inhibition is 93% (active).
In the case of `OCCCNc1nccc(-c2cc(Nc3cccc(Cl)c3)ncn2)n1`, the inhibition was 100% (active).
Turning to `O=C(Nc1ccc2c(c1)OCCO2)C1CCCC1`, the inhibition is 53.2%.
On to `CC[C@H]1CN2CCc3cc(OC)c(OC)cc3[C@@H]2C[C@@H]1C[C@H]1NCCc2cc(OC)c(OC)cc21`, for which the inhibition is 97.8% (active).

Usually inhibition stands for the drop in the measured response relative to a control, in per cent.
